Here are results for 7 compounds from PubChem BioAssay (Tox21).

Assay [1] deals with Thyrotropin-releasing hormone receptor (Homo sapiens) (UniProt P34981). The assay can be described thus: qHTS assay to identify small molecule agonists of the thyrotropin-releasing hormone receptor (TRHR) signaling pathway (AID 1346891; calls by dose curve;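 further: HEK293 cells expressing TRHR with calcium dye readout; series mostly up to about 58 µM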). In outline: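 In 1536-format, 1500 TRHR-Hek293 cells per well grew 18 h, took up calcium dye for 2 h at 37 °C, received compound, and were read kinetically; 15-point titrations, triplicates.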

The nature of assay [2]: Human pregnane X receptor (PXR) small molecule agonists, qHTS cell viability counter screen (AID 1346977). Further: nearly all actives have a fitted effect of over 50% in size. Further: potency means the concentration at half of the fitted maximal effect. In outline: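 Readout is CellTiter-Fluor fluorescence from PXR-Luc HepG2 cells. Plated cells rested 5hr, then were treated with compounds for 24hr at 37C and 5% CO2, with reagent present during the last hour.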
In general terms: Quantitative high-throughput screening tests each substance at several concentrations.

Assay [3] in a line: Caspase-3/7 induction in HepG2 cells by small molecules, qHTS assay (AID 1346978). Further: nearly all actives have a fitted effect of over 15% in size. The essentials: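 Caspase-3/7 induction was measured by Caspase-Glo 3/7 luminescence (30 min, room temperature) after a 17 hr compound exposure of wild-type HepG2 cells seeded at 2,000 per well and pre-incubated 5 hr.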
The nature of assay [4]: Caspase-3/7 induction in CHO-K1 cells by small molecules, qHTS assay (AID 1346980). Further: nearly all actives have a fitted effect of over 15% in size. The essentials: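 Luminescent Caspase-Glo 3/7 read (30min, room temperature) quantified apoptosis induction. Cells were wild-type CHO-K1, treated with compound for 17hr at 37 C and 5% CO2.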
Assay [5] is described as follows: Caspase-3/7 induction in HepG2 cells by small molecules, qHTS cell viability counter screen (AID 1346981). Further: nearly all actives have a fitted effect of over 30% in size. Further: potency means the concentration at half of the fitted maximal effect. On activity change, negative = cytotoxicity: series mostly up to about 92 µM. The essentials: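 In this quantitative HTS counter screen, compounds delivered in DMSO were left on unmodified HepG2 cells for 16 hr at 37 C. Viability was then determined fluorometrically with CellTiter-Fluor, in parallel with caspase-3/7 induction in the same wells.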

Assay [6] deals with Nuclear receptor subfamily 1 group I member 2 (Homo sapiens) (UniProt O75469). The assay can be described thus: Human pregnane X receptor (PXR) small molecule agonists, qHTS assay (AID 1346982). Further: nearly all actives have a fitted effect of over 35% in size. Further: potency means the concentration at half of the fitted maximal effect. In outline: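 Reporter HepG2 cells expressing PXR-Luc are cultured in charcoal-stripped FBS (5%), treated with compounds for 24 hr at 37 C, and assayed by ONE-Glo luminescence after 30 min at room temperature.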

Assay [7] has as its target Acetylcholinesterase (Homo sapiens) (UniProt P22303). Kind of assay: Acetylcholinesterase (AChE) small molecule antagonists: colormetric cell-based qHTS assay (AID 1347395; calls by dose curve; further: nearly all actives have a fitted effect of over 30% in size). The essentials:
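Neuroblastoma line SH-SY5Y supplied the enzyme; cells were preincubated with compound for 30 min at 37 C and 5% CO2. Acetylthiocholine with DTNB was then added for 90 min at 37 C, and thiocholine was measured by colour.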

Assay [8] has the same target. The assay can be described thus: Acetylcholinesterase (AChE) small molecule antagonists: enzyme-based qHTS assay (AID 1347397; calls by dose curve; further: nearly all actives have a fitted effect of over 55% in size). Particulars: Potency: AChE enzyme activity inhibition. The essentials: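 Colorimetric DTNB readout of acetylthiocholine hydrolysis, 10 min at room temperature, after 30 min room-temperature exposure of 50 mU/mL recombinant human enzyme to compound; DMSO vehicle control.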

Assay [9] shares this target. Kind of assay: Acetylcholinesterase (AChE) small molecule antagonists: fluorescence cell-based qHTS assay (AID 1347398; calls by dose curve; further: nearly all actives have a fitted effect of over 50% in size). Particulars: Potency: AChE activity. The essentials:
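Cellular AChE activity read as thiocholine from acetylthiocholine hydrolysis, detected by Thiolite Green fluorescence at 490/520 nm after 40 min at room temperature. Compounds were pre-incubated 30 min at 37 C on adherent SH-SY5Y cells.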

Assay [10] shares this target. Kind of assay: Acetylcholinesterase (AChE) small molecule antagonists: enzyme-based qHTS assay with human liver microsomes (AID 1347399; calls by dose curve; further: nearly all actives have a fitted effect of over 60% in size). Particulars: Potency: qHTS inhibition. The essentials: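 Recombinant human AChE (50 mU/mL in the enzyme mix) and human liver microsomes (0.25 mg/mL final) were preincubated with compound and NADPH (0.25 mg/mL final) for 30 min at 37 C. Acetylthiocholine/DTNB was then added; thiocholine was read colorimetrically after 10 min at room temperature.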

Assay [11] has as its target Cytochrome P450 2D6 (Homo sapiens) (UniProt P10635). Kind of assay: Cytochrome P450 Family 2 Subfamily D Member 6 (CYP2D6) small molecule antagonists: luciferase reporter qHTS assay (AID 1671196). Further: nearly all actives have a fitted effect of over 50% in size. Further: potency means the concentration at half of the fitted maximal effect. On activity change, negative = inhibition: series mostly up to about 120 µM. The essentials: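 Test chemicals meet CYP2D6 plus proluciferin substrate (10 min, RT); NADPH regenerating solution then drives turnover for 1 h. Detection reagent halts the reaction; luminescence measured after 20 min.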
On the technique in general: In a reporter assay the amount or activity of a reporter protein is the signal.

Assay [12] concerns the target Cytochrome P450 2C19 (Homo sapiens) (UniProt P33261). The assay can be described thus: Cytochrome P450 Family 2 Subfamily C Member 19 (CYP2C19) small molecule antagonists: luciferase reporter qHTS assay (AID 1671197). Further: nearly all actives have a fitted effect of over 65% in size. Further: potency means the concentration at half of the fitted maximal effect. On activity change, negative = inhibition: series mostly up to about 120 µM. The essentials:
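P450-Glo CYP2C19 screening system; proluciferin substrate; DMSO compound stocks; 10 min RT preincubation; NADPH regeneration, 1 h at 37C; luciferin detection reagent, 20 min RT; luminescence as RLU.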

Assay [13] deals with Cytochrome P450 2C9 (Homo sapiens) (UniProt P11712). Kind of assay: Cytochrome P450 Family 2 Subfamily C Member 9 (CYP2C9) small molecule antagonists: luciferase reporter qHTS assay (AID 1671198). Further: nearly all actives have a fitted effect of over 50% in size. Further: potency means the concentration at half of the fitted maximal effect. On activity change, negative = inhibition: series mostly up to about 120 µM. In outline: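 Enzyme-substrate mix preincubated with compound 10 min at room temperature; reaction started with NADPH regeneration solution, 1 h 37C. Luminescent luciferin product read after 20 min detection reagent.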

Assay [14] deals with Cytochrome P450 1A2 (Homo sapiens) (UniProt P05177). The assay can be described thus: Cytochrome P450 Family 1 Subfamily A Member 2 (CYP1A2) small molecule antagonists: luciferase reporter qHTS assay (AID 1671199). Further: nearly all actives have a fitted effect of over 50% in size. Further: potency means the concentration at half of the fitted maximal effect. On activity change, negative = inhibition: series mostly up to about 120 µM. The essentials:
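Steps: enzyme-substrate mix dispensed; test compounds and furafylline control pinned in; 10 min room temperature; NADPH regeneration solution added, 1 h; reaction stopped with luciferin detection reagent; luminescence read after 20 min.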

The target in assay [15] is Cytochrome P450 3A4 (Homo sapiens) (UniProt P08684). The assay can be described thus: Cytochrome P450 Family 3 Subfamily A Member 4 (CYP3A4) small molecule antagonists: luciferase reporter qHTS assay (AID 1671201). Further: nearly all actives have a fitted effect of over 50% in size. Further: potency means the concentration at half of the fitted maximal effect. On activity change, negative = inhibition: series mostly up to about 120 µM. In outline: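 Setup: enzyme-substrate mix, compound pin transfer, 10 min RT. Reaction: NADPH regeneration solution, 1 h RT. Readout: detection reagent stops turnover, luminescence measured after 20 min, expressed in relative luminescence units.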

The target of assay [16] is Nuclear receptor subfamily 1 group I member 2 (Rattus norvegicus) (UniProt Q9R1A7). Kind of assay: Rat pregnane X receptor (rPXR) activation by small molecules, qHTS assay (AID 1346983). Further: nearly all actives have a fitted effect of over 20% in size. Particulars: rPXR luciferase reporter cells, One-Glo luminescence, 24 h; max activation: stronger effect = higher value. The essentials: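 Luminescent readout (One-Glo luciferase, 30 min room temperature) followed 24 hr compound treatment at 37 C of rPXR cells plated 2,000 per well and preincubated 5hr; qHTS format with compounds delivered in DMSO.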

The target in assay [17] is Nuclear receptor subfamily 1 group I member 2 (Homo sapiens) (UniProt O75469). The assay can be described thus: CYP3A4 induction through human pregnane X receptor (PXR) by small molecules, qHTS assay (AID 1346984). Further: nearly all actives have a fitted effect of over 40% in size. The essentials:
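Induction measured in HepG2-based DPX-2 cells co-expressing human PXR and a CYP3A4 promoter-driven luciferase. After a 24-hour compound exposure, cells received CYP3A4 luciferin substrate at 3uM final for 3 hours, and light output was then recorded.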

Assay [18] has the same target. The assay can be described thus: Human pregnane X receptor (PXR) activation by small molecules, qHTS assay (AID 1346985). Further: nearly all actives have a fitted effect of over 40% in size. The essentials: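 DPX-2 cells (HepG2 co-transfected with a PXR response element and a CYP3A4-promoter luciferase construct) were seeded at 2,000 per well, rested 5 hr at 37C, then exposed to DMSO-dissolved compounds for 24 hr. Activation was read as luciferase luminescence.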

Assay [19] concerns the target Voltage-gated inwardly rectifying potassium channel KCNH2 (Homo sapiens) (UniProt Q12809). Kind of assay: Human Ether-a-go-go-Related Gene (hERG) channel small molecule antagonists: fluorescence cell-based qHTS assay (AID 1671200). In outline:
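Measured: Tl+ flux via fluorescence (480/540 nm) in hERG-expressing U2OS cells after 1 h dye loading at room temperature.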
For orientation: Block of hERG is tested as a sign of cardiac risk.

The nature of assay [20]: Caspase-3/7 induction in CHO-K1 cells by small molecules, qHTS cell viability counter screen (AID 1346979). Further: nearly all actives have a fitted effect of over 35% in size. In outline:
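To flag cytotoxic compounds, treated CHO-K1 wild-type cells were given CellTiter-Fluor at 16hr and read fluorescently after 1hr at 37C; the caspase-3/7 luminescence was measured in these same wells.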

The structures appear in SMILES notation. Values joined by “and” are separate entries in the source; they are usually repeats but may differ in a detail not shown here. Equal values may be shown once. Values without a mark were called inactive. Records with an inconclusive call do not appear. Active and inactive are the calls of the source. Unless noted, the call rests on the fitted dose curve; in most records, active means well fitted curve in the direction sought with a large enough effect in the repeat runs; inconclusive means weak or mixed curves; inactive means no such curve, though single readings can be large; an effect the other way counts as inactive or inconclusive.
On the % scale 0 is the no-effect control and ±100 the full control effect.

Nuclear receptor subfamily 1 group I member 2 (Rattus norvegicus), sequence (Q9R1A7 whole entry, looked up): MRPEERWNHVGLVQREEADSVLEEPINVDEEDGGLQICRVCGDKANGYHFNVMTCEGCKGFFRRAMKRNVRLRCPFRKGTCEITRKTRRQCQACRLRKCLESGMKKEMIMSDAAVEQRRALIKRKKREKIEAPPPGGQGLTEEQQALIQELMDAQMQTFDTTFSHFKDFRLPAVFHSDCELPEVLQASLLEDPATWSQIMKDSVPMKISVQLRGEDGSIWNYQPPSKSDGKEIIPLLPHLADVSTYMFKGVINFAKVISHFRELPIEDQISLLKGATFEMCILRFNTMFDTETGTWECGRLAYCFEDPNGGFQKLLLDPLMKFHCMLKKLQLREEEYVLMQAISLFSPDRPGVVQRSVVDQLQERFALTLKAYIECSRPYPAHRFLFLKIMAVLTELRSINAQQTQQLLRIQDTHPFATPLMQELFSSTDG
Cytochrome P450 2D6 (Homo sapiens), sequence (P10635 whole entry, looked up): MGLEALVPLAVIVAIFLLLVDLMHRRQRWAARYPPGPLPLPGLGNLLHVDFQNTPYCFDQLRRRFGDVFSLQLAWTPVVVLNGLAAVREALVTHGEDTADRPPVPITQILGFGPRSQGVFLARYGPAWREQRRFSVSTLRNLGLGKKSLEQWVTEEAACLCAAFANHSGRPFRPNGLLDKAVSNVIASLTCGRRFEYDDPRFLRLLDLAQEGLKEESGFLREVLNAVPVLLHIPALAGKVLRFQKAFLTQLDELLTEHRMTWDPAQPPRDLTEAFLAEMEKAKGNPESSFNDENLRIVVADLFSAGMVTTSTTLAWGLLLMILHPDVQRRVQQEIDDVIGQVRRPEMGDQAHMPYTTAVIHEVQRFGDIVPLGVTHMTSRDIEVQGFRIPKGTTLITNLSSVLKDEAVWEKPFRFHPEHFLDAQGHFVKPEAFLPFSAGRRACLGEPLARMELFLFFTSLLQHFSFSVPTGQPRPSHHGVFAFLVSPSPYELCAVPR
Acetylcholinesterase (Homo sapiens), sequence (P22303 whole entry, looked up): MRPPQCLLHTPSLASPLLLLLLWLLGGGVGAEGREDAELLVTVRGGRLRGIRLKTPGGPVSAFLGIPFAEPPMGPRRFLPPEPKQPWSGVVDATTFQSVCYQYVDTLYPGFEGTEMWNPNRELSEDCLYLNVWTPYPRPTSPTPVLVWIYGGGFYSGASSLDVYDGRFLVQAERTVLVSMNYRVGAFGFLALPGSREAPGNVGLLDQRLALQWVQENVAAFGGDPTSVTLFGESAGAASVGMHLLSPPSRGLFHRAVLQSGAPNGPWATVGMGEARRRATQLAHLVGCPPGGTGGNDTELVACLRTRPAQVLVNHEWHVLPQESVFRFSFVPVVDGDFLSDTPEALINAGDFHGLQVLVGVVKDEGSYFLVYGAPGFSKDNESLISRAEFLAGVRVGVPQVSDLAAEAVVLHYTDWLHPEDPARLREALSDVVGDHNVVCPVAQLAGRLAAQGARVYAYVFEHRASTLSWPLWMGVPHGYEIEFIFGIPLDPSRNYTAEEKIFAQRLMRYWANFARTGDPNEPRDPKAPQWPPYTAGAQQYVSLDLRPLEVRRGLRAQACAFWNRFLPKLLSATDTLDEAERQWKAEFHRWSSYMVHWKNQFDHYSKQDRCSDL
Cytochrome P450 1A2 (Homo sapiens), sequence (P05177 whole entry, looked up): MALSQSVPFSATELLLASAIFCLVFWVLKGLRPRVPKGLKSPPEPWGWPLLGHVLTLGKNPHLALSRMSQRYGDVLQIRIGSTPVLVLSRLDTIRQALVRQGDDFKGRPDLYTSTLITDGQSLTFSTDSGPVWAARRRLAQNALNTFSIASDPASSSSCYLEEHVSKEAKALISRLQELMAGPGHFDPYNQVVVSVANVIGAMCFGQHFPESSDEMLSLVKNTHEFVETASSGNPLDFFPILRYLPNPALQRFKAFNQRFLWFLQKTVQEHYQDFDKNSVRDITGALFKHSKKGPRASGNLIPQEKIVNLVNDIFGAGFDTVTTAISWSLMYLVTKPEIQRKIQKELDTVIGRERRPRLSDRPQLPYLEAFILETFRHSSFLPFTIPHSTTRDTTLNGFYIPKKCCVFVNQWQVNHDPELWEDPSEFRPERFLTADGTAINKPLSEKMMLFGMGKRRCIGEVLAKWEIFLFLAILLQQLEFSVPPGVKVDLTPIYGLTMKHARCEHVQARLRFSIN
Thyrotropin-releasing hormone receptor (Homo sapiens), sequence (P34981 whole entry, looked up): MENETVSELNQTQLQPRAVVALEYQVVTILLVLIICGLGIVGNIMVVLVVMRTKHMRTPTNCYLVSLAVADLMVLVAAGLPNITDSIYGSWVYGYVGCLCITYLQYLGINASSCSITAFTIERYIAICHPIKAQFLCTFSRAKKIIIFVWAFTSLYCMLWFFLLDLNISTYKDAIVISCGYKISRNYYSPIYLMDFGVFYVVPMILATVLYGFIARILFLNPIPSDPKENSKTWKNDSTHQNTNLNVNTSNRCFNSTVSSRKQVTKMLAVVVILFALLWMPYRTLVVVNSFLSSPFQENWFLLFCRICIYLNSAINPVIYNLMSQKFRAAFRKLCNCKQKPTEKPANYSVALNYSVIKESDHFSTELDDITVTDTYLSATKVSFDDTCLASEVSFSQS
Cytochrome P450 2C9 (Homo sapiens), sequence (P11712 whole entry, looked up): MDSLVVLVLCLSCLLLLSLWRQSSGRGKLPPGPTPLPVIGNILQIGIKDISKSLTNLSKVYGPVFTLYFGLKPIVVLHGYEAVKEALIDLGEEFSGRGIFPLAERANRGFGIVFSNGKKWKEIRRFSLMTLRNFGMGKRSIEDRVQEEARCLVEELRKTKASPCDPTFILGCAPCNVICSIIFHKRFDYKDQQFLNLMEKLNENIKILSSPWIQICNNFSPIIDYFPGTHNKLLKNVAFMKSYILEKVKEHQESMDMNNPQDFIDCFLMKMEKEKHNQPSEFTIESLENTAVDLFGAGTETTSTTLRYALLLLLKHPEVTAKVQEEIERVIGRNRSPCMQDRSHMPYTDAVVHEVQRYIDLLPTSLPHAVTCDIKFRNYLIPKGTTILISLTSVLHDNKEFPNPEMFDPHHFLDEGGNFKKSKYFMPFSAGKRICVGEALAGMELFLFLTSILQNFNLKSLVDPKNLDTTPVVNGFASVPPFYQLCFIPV
Nuclear receptor subfamily 1 group I member 2 (Homo sapiens), sequence (O75469 whole entry, looked up): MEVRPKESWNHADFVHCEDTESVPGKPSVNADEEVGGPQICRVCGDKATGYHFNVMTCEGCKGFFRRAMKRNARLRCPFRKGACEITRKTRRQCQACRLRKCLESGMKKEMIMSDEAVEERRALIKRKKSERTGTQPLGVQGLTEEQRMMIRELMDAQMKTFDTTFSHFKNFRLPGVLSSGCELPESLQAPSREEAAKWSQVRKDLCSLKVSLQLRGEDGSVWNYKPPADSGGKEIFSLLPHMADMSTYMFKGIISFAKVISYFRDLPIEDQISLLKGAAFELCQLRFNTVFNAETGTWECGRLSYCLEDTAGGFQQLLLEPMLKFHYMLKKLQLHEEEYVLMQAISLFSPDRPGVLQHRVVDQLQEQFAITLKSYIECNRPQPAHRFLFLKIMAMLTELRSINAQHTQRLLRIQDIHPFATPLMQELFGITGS
Cytochrome P450 2C19 (Homo sapiens), sequence (P33261 whole entry, looked up): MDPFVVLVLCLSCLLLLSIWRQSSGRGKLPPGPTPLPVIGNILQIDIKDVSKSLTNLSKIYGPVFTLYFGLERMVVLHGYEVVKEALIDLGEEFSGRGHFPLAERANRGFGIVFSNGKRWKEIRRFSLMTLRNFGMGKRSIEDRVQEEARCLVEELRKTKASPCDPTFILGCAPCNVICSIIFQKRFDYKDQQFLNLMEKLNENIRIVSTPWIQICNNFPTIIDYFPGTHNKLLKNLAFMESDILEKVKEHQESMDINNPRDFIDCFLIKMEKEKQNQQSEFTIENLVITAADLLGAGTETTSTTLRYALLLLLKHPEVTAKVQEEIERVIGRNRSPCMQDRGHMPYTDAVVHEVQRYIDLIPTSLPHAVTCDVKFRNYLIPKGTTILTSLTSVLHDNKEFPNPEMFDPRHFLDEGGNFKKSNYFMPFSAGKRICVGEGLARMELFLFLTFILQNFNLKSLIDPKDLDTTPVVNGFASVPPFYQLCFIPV
Cytochrome P450 3A4 (Homo sapiens), sequence (P08684 whole entry, looked up): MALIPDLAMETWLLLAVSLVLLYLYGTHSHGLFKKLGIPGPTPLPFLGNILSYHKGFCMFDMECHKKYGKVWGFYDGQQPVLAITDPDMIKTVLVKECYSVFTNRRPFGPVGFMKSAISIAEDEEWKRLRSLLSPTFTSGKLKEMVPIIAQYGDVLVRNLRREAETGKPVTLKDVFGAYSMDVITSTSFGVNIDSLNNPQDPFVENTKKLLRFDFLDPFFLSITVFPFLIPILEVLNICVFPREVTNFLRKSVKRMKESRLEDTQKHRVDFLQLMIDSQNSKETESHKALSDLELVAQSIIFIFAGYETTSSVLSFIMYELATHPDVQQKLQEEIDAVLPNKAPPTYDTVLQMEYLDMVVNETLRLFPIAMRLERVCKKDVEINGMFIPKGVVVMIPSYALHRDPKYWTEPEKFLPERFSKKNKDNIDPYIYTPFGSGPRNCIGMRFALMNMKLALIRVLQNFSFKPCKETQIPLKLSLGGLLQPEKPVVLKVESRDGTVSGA

In the case of `CCCCC(CC)COP(=O)(Oc1ccccc1)Oc1ccccc1` (configuration not stated), the Potency result in [1], in assay [2], in [3], in [4], in assay [5] and in [7] was “inactive” each time. Moreover, the Potency entry in assay [8], in [9], in [10] and in assay [11] was “inactive” in each case. For the same compound, the Potency in [6] was 7.7 µM (active); in [12], 2.83 µM (active); in [13], 3.99 µM (active); in assay [14] it was 25.2 µM (active); in assay [15] it was 5.64 µM (active).
On to `CN1C(=O)NC(=O)C(C)(C2=CCCCC2)C1=O` (configuration not stated), for which the Potency result in assay [1], in [2], in assay [3], in [4], in assay [5] and in assay [6] was “inactive” each time. In addition, the Potency result in assay [17], in assay [18], in assay [7], in assay [8], in [9] and in assay [10] was “inactive” in each case. For the same compound, the Potency entry in [11], in assay [12], in assay [13], in [14], in assay [19] and in [15] was “inactive” in each case. Also, the max activation in assay [16] is -1.51% and -2.62%.
Take `O=C1c2ccccc2C(=O)C1C(=O)C(c1ccccc1)c1ccccc1`: the Potency result in assay [1], in assay [2], in assay [3], in assay [4], in assay [17] and in [18] was “inactive” in each case. Moreover, the Potency entry in assay [7], in assay [8], in [9], in [10], in [19] and in assay [15] was “inactive” throughout. In addition, in assay [16], the max activation was -0.238%. Besides, the Potency in assay [12] is 21.9 µM (active); in assay [13], 1.38 µM (active); in assay [14], 15.5 µM (active).
In the case of `CO[C@@H]1[C@H](OC(=O)NC(=O)CCl)CC[C@]2(CO2)[C@H]1[C@@]1(C)O[C@@H]1CC=C(C)C`, in [1], the activation was -0.27% [at 11.8 µM]. The activity change, negative = cytotoxicity is 1.62% [at 19 µM] in [2] and -0.84% [at 19 µM] in [5]. Also, the caspase activation in [3] was 1.54% [at 19 µM]. In addition, the caspase-3/7 activation in assay [4] was 1.61% [at 19 µM]. Further, the Potency in assay [6] was 10.6 µM (active); in assay [12], 21.8 µM (active); in assay [15] it was 7.74 µM (active). Moreover, the activity, negative = inhibition in [7] was 2.96% [at 23.6 µM]. In addition, the activity change, negative = inhibition in assay [8] was 0.618% [at 23.6 µM]; in assay [9], -0.397% [at 23.8 µM]; in assay [10], -0.551% [at 23.6 µM]; in assay [11], -6.64% [at 23.6 µM]; in [19], 7.85% [at 15.8 µM].
For the compound `Cl/C=C\Cl`, the Potency result in assay [1], in [2], in assay [3], in assay [4], in assay [6] and in assay [7] was “inactive” each time. Also, the Potency result in [8], in assay [9], in assay [10], in [11], in assay [12] and in assay [13] was “inactive” in each case. For the same compound, the Potency entry in [14], in assay [19] and in assay [15] was “inactive” throughout.
Regarding `S=C=NCc1ccccc1`, the Potency entry in [1], in [2], in assay [3], in assay [20], in assay [7] and in [8] was “inactive” throughout. The Potency result in assay [9], in assay [10] and in [19] was “inactive” each time. For the same compound, the Potency was 61.8 µM (active) in assay [6]; 28.6 µM (active) in assay [11]; 5.08 µM (active) in assay [12]; 36 µM (active) in assay [13]; 28.6 µM (active) in assay [14]; 20.2 µM (active) in [15].
As for `O=[Se]=O`, the Potency result in [1], in assay [3], in assay [4], in assay [6], in assay [7] and in assay [8] was “inactive” each time. Moreover, the Potency result in assay [9], in assay [10], in assay [11], in [14] and in [15] was “inactive” each time. Besides, the Potency in [2] was 24.2 µM (active); in assay [5] it was 21.5 µM (active).
